Screening results: PubChem BioAssay, National Center for Advancing Translational Sciences (NCATS)
VDR inhibitor – Inhibitors of the vitamin D receptor (VDR): qHTS. 400,000 compounds, 0.93% hits. Potency, µM, for the others: max response, negative = inhibition, actives largely listed as inhibitors. AID 504847, 2011. VDR-SRC2-3 peptide fluorescence polarization, 2 h. Vitamin D3 receptor (Homo sapiens), P11473; note: % is set by controls: 0 for no effect and ±100 for the full control effect
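Fluorescence polarization assay measuring small-molecule disruption of VDR binding to the coregulator peptide SRC2-3. Compounds were pin-transferred (23 nl) into the reagent mix and incubated 2 h at room temperature before reading.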
L3MBTL1 inh – qHTS Assay for the Inhibitors of L3MBTL1; AID 485360, 2010; AlphaScreen L3MBTL1–H3K9me1 peptide binding; 230,000 compounds, 0.66% hits; Lethal(3)malignant brain tumor-like protein 1 (Homo sapiens), Q9Y468; Potency, µM (top dose mostly 57.1 µM), for inactives: at the top dose activity, negative = inhibition, hits mostly inhibitors; note: % is set by controls: 0 for no effect and ±100 for the full control effect; nearly all actives have a fitted effect of over 60% in size
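L3MBTL1 50 nM + b-AHA-H3(1-15)K9me1 75 nM, 30 min RT; compound added, 30 min RT; streptavidin donor/Ni-chelate acceptor beads 10 ug/mL each final, 30 min RT dark; AlphaScreen read.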
HP1b binding inh – HTS for Inhibitors of HP1-beta Chromodomain Interactions with Methylated Histone Tails; AID 540317, 2011; AlphaScreen HP1-beta / biotin-H3K9me3 peptide binding; Potency, µM (doses to about 114 µM), inactives show at the highest dose activity change, negative = inhibition, hits mostly inhibitors; 390,000 compounds, 0.56% hits; Chromobox protein homolog 1 (Homo sapiens), P83916; note: nearly all actives have a fitted effect of over 70% in size
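HP1-beta protein (50 nM final) preincubated 30 min at room temperature with biotinylated H3(1-18)K9me3 peptide (50 nM) in PBS pH 7.4, 0.01% Tween-20, then compound added for 30 min. AlphaScreen streptavidin donor/nickel chelate acceptor beads (10 ug/mL final), 30 min dark, luminescence read.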
PLK1 PBD inh – qHTS for Inhibitors of PLK1-PDB (polo-like kinase 1 - polo-box domain): Primary Screen; Serine/threonine-protein kinase PLK1 (Homo sapiens), P53350; Plk1 PBD binding of FITC phosphopeptide, fluorescence polarization; Potency, µM, for the others: max response, negative = inhibition, most hits filed as inhibitors; 360,000 compounds, 2.8% hits; note: series mostly up to about 57 µM; % is set by controls: 0 for no effect and ±100 for the full control effect; nearly all actives have a fitted effect of over 65% in size
BAZ2B block – qHTS Assay for Inhibitors of BAZ2B; AlphaScreen BAZ2B-H3K14Ac peptide displacement; AID 504333, 2011; Bromodomain adjacent to zinc finger domain protein 2B (Homo sapiens), Q9UIF8; Potency, µM (series often up to 114 µM), for the others: top-dose activity change, negative = inhibition, most hits filed as inhibitors; 360,000 compounds, 4.4% hits; note: % is set by controls: 0 for no effect and ±100 for the full control effect; nearly all actives have a fitted effect of over 60% in size
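In this displacement format the biotinylated H3(5-23) peptide acetylated at Lys14 serves as ligand at 50 nM, with BAZ2B at 50 nM in PBS pH 7.4 containing 0.01% Tween-20. Donor and acceptor beads are 10 ug/mL final.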
JMJD2A Tudor – qHTS Assay for Inhibitors of JMJD2A-Tudor Domain; AlphaScreen JMJD2A-Tudor / H3K4me3 peptide binding; Potency, µM (doses to about 114 µM), inactives show at the top dose activity change, negative = inhibition, most hits filed as inhibitors; 390,000 compounds, 4.4% hits; AID 504339, 2011; note: % is set by controls: 0 for no effect and ±100 for the full control effect; nearly all actives have a fitted effect of over 50% in size
Target sequence (O75164 whole entry, looked up, the tested form may be a part): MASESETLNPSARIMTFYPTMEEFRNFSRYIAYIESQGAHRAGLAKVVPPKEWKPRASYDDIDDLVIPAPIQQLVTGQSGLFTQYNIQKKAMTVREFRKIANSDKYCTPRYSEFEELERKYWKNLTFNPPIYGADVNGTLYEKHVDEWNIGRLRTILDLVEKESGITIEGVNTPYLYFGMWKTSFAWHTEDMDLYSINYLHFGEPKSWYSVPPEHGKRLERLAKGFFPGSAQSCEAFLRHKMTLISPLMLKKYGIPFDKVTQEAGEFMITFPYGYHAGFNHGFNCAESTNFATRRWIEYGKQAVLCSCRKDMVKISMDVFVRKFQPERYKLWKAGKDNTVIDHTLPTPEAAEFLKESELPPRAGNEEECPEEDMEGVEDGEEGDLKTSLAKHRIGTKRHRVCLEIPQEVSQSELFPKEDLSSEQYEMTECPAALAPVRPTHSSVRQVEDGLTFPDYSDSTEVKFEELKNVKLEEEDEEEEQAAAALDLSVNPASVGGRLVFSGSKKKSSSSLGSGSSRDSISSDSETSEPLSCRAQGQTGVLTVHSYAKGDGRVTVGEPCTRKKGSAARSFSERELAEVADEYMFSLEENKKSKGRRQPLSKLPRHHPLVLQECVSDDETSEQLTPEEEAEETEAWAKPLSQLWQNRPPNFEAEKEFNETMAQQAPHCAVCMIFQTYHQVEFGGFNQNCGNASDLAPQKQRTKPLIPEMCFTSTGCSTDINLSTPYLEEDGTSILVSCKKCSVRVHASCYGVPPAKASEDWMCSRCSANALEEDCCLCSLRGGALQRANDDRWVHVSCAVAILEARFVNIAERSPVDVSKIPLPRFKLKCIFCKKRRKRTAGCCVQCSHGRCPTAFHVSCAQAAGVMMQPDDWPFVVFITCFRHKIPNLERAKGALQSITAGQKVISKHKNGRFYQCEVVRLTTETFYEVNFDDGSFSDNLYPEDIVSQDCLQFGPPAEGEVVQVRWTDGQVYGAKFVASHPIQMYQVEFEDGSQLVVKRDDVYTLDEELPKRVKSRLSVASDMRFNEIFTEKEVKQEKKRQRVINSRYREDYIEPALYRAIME
Numbers without * were called inactive; [ ] = another dose, or the depositor's remark. An excerpt weighted towards active compounds, which were near 6.9% of everything screened. Calls come from the whole dose curve; as a rule, active = well fitted curve in the direction sought with a large enough effect; inconclusive = small, poorly fitted or top-dose-only effect, or another doubt; inactive = no such curve, though single readings can be large; an effect the other way counts as inactive or inconclusive. Potency is the fitted concentration of half-maximal effect.

What do the screens show for `Cc1cccc(-n2c(C)nc3cc(C(=O)N4CCOCC4)ccc32)c1`?
VDR inhibitor: inconclusive; HP1b binding inh: 6.8%; PLK1 PBD inh: 26.7µM*; BAZ2B block: 0.4%; JMJD2A Tudor: inconclusive

What do the screens show for `CCCN1CCCc2cc(CN(CCCN3CCOCC3)C(=O)Nc3ccc(Cl)c(Cl)c3)ccc21`?
VDR inhibitor: 6.9%; HP1b binding inh: inconclusive; BAZ2B block: 11.2µM*; JMJD2A Tudor: 12.6µM*

What do the screens show for `O=C(NCCCN1CCOCC1)C(=O)c1c[nH]c2ccccc12`?
VDR inhibitor: -9.1%; HP1b binding inh: 19.4%; PLK1 PBD inh: -6.7%; BAZ2B block: 4.8%; JMJD2A Tudor: -1.4%

What do the screens show for `CN1OC[C@@H]2CN(C(=S)NCCc3ccccc3)[C@H](c3ccc(-n4ccnc4)cc3)C[C@@H]21`?
PLK1 PBD inh: -8.0%

What do the screens show for `CC(C)c1cccc(C(C)C)c1OCCCCCN1CCOCC1`?
VDR inhibitor: -3.0%; HP1b binding inh: 27.2%; PLK1 PBD inh: -1.5%; JMJD2A Tudor: -17.9%

How did CN(C)c1ccc(C(CNC(=O)c2ccccc2F)N2CCc3ccccc32)cc1 (centres undefined) do in these assays?
VDR inhibitor: 11.4%; HP1b binding inh: inconclusive; BAZ2B block: 15.8µM*; JMJD2A Tudor: 10µM*

Results for CCCC(=O)N1CCN(C2=NS(=O)(=O)c3ccccc32)CC1 ?
VDR inhibitor: 6.1%; L3MBTL1 inh: 4.0%; HP1b binding inh: 26.6%; PLK1 PBD inh: -2.6%; BAZ2B block: 8.8%; JMJD2A Tudor: 2.2%

How did O=C(CN1CCCC1)Nc1ccc(F)c(Cl)c1 do in these assays?
VDR inhibitor: 13.6%; HP1b binding inh: -21.1%; PLK1 PBD inh: -14.6%; BAZ2B block: inconclusive; JMJD2A Tudor: 22.4µM*

What do the screens show for `O=c1[nH][nH]c2c1[C@H](c1ccccc1)O[C@H](C1CCCCC1)C2`?
PLK1 PBD inh: 11.9µM*

Results for Cc1ccc(NC(=O)CN2CCN(C)CC2)cc1Br ?
VDR inhibitor: -9.6%; L3MBTL1 inh: -7.0%; HP1b binding inh: inconclusive; PLK1 PBD inh: -8.5%; BAZ2B block: 50.1µM*; JMJD2A Tudor: 5.62µM*

Results for Cc1ccc(/C=c2\sc3nc(-c4cccs4)nn3c2=O)o1 ?
VDR inhibitor: 35.5µM*; L3MBTL1 inh: inconclusive; HP1b binding inh: 0.3%; PLK1 PBD inh: -2.4%; BAZ2B block: -32.5%; JMJD2A Tudor: inconclusive

Results for O=C(O)c1ccccc1Nc1ccc(CCc2ccc(Cl)c(Cl)c2)cc1 ?
VDR inhibitor: 35.5µM*

Results for CCC(=O)Nc1ccc(SC#N)cc1C ?
VDR inhibitor: -34.8%; HP1b binding inh: 38.3%; PLK1 PBD inh: 13.4µM*; BAZ2B block: 3.0%; JMJD2A Tudor: -5.0%

Results for Cc1cc(N2CCCC2)ccc1NC(=O)CN1C(=O)NC(C)(c2ccccc2)C1=O (centres undefined) ?
VDR inhibitor: 9.0%; HP1b binding inh: -14.0%[57 µM]; PLK1 PBD inh: 2.8%; BAZ2B block: 25.1µM*; JMJD2A Tudor: inconclusive

How did COc1ccc(Nc2c([N+](=O)[O-])ccc3c2=NC2(CCCCC2)N=3)cc1 do in these assays?
VDR inhibitor: -2.7%; L3MBTL1 inh: inconclusive; HP1b binding inh: 8.91µM*; PLK1 PBD inh: 1.7%; BAZ2B block: 7.08µM*; JMJD2A Tudor: 15.8µM*

What do the screens show for `Cc1ccccc1CN(C)C1CCN(C)CC1`?
VDR inhibitor: -21.2%; L3MBTL1 inh: -6.9%; HP1b binding inh: 34.9%; PLK1 PBD inh: -1.1%; BAZ2B block: 15.1%; JMJD2A Tudor: -1.0%

What do the screens show for `CCOc1ccc(CCNC(=O)c2ccc3c(=O)[nH]c4c(C(=O)NC(C)C)sc(=S)n4c3c2)cc1`?
VDR inhibitor: -0.9%; HP1b binding inh: 19.9%; PLK1 PBD inh: inconclusive; BAZ2B block: inconclusive; JMJD2A Tudor: 8.6%

Results for COc1ccc(C)cc1NC(=O)c1cc2c(=O)n3cccc(C)c3nc2s1 ?
VDR inhibitor: 1.0%; HP1b binding inh: 8.6%; BAZ2B block: 5.4%; JMJD2A Tudor: -12.6%

How did Cc1ccc(C)c(-n2c(N)c(C#N)c3nc4ccccc4nc32)c1 do in these assays?
VDR inhibitor: inconclusive; HP1b binding inh: 25.8%; BAZ2B block: -0.8%; JMJD2A Tudor: -13.7%

How did Cc1ccc(-c2csc(N3CCN(c4cc5c(cc4Cl)nc(-c4ccncc4)n5CCN4CCCCC4)CC3)n2)cc1 do in these assays?
VDR inhibitor: -25.3%; L3MBTL1 inh: -10.5%; HP1b binding inh: -4.9%; PLK1 PBD inh: inconclusive; BAZ2B block: inconclusive; JMJD2A Tudor: inconclusive

What do the screens show for `Cc1ccc(NC(=O)CSc2nnc(C)c(=O)n2N)c(C)c1`?
VDR inhibitor: -7.3%; L3MBTL1 inh: inconclusive; HP1b binding inh: 15.3%; PLK1 PBD inh: -7.2%; BAZ2B block: 50.1µM*; JMJD2A Tudor: -6.9%

How did COc1ccc(OC)c(NC(=O)N2c3ccccc3Sc3ccccc32)c1 do in these assays?
VDR inhibitor: -6.4%; HP1b binding inh: 0.8%; BAZ2B block: inconclusive; JMJD2A Tudor: inconclusive

How did CC1CCN(CCOCCOc2ccccc2-c2ccccc2)CC1 do in these assays?
VDR inhibitor: -5.6%; L3MBTL1 inh: 0.5%; HP1b binding inh: inconclusive; PLK1 PBD inh: 1.6%; BAZ2B block: inconclusive; JMJD2A Tudor: 3.16µM*

How did Cc1cc(S(=O)(=O)NC2CCCCC2)ccc1OCC(=O)NCc1ccccn1 do in these assays?
VDR inhibitor: 12.8%; L3MBTL1 inh: -6.4%; HP1b binding inh: 21.0%; PLK1 PBD inh: -15.0%; BAZ2B block: -26.8%; JMJD2A Tudor: 28.2µM*

What do the screens show for `COc1cccc(C(=O)CSc2nnc(CNS(=O)(=O)c3ccc(C)cc3)n2C)c1`?
VDR inhibitor: inconclusive; HP1b binding inh: inconclusive; PLK1 PBD inh: -10.7%; BAZ2B block: -3.3%; JMJD2A Tudor: 20µM*

Results for Cc1cc(C(=O)CSc2nnnn2-c2ccc(O)cc2)c(C)n1C ?
VDR inhibitor: 5.6%; L3MBTL1 inh: 25.3%; HP1b binding inh: inconclusive; PLK1 PBD inh: 23.8µM*; BAZ2B block: -10.1%; JMJD2A Tudor: 44.7µM*
